Consider eight compounds from PubChem BioAssay (Tox21).

Experiment [1] can be described thus: qHTS assay for small molecules that induce genotoxicity in human embryonic kidney cells expressing luciferase-tagged ATAD5 (AID 651632). Further: nearly all actives have a fitted effect of over 15% in size. A digest of the protocol:
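Increased luciferase signal from ATAD5-tagged reporter cells indicates DNA-damage-driven ATAD5 induction. HEK293T cells are treated for 16 hr at 37C before detection with Amplite.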

A short description of experiment [2]: qHTS assay for small molecules that induce genotoxicity in human embryonic kidney cells expressing luciferase-tagged ATAD5 - cell viability (AID 651634; calls by dose curve; further: nearly all actives have a fitted effect of over 25% in size). A digest of the protocol:
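Cytotoxicity counterscreen in HEK293T cells bearing an ATAD5-luciferase reporter: live-cell protease activity measured by CellTiter-Fluor fluorescence after 15.5 hr compound exposure.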

Experiment [3] can be described thus: qHTS assay for small molecule disruptors of the mitochondrial membrane potential - cell viability (AID 720634; calls by dose curve; further: nearly all actives have a fitted effect of over 20% in size; further: potency means the concentration at half of the fitted maximal effect). Summed up:
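After overnight attachment at 37 C, HepG2 cells received compound or DMSO vehicle for 1 hr. Viability is then taken from ATP-driven luminescence following a 30 min room-temperature CellTiter-Glo step.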

Experiment [4] in a line: qHTS assay for small molecule disruptors of the mitochondrial membrane potential (AID 720635). Further: potency means the concentration at half of the fitted maximal effect. A digest of the protocol:
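HepG2 cells exposed to compound 1 hr at 37C, then Mito-MPS dye 30 min. Ratio read of aggregate (540/590 nm) versus monomer (490/535 nm) fluorescence.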

Experiment [5] is described as follows: qHTS assay to test for compound auto fluorescence at 590 nm (red) in HepG2 cells (AID 720674). A digest of the protocol: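 Fluorescence at 590 nm emission following 540 nm excitation was recorded from HepG2 wells one hour after compound transfer, with DMSO-only wells as vehicle and Rose Bengal sodium equivalency as the scale.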
Experiment [6] in a line: qHTS assay to test for compound auto fluorescence at 535 nm (green) in HepG2 cells (AID 720675).
The nature of experiment [7]: qHTS assay to test for compound auto fluorescence at 460 nm (blue) in HEK293 cells (AID 720678). A digest of the protocol: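 HEK293 cells (2,000 per well, medium with 10% dialyzed FBS) attached for 4-5 hr at 37C, then received compound and stood overnight at 37C, 5% CO2. Blue fluorescence was read at Ex/Em 405/460 nm and expressed relative to triamterene.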
Experiment [8] in a line: qHTS assay to test for compound auto fluorescence at 590 nm (red) in HEK293 cells (AID 720679). Summed up:
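HEK293 cells (2,000/well, medium with 10% dialyzed FBS) attached for 4-5 hr at 37C, received 23 nL compound and were incubated overnight at 37C, 5% CO2. Red fluorescence was then read at 540/590nm Ex/Em, referenced to Rose Bengal sodium.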

The nature of experiment [9]: qHTS assay to test for compound auto fluorescence at 535 nm (green) in HEK293 cells (AID 720680).
Experiment [10] can be described thus: qHTS assay to test for compound auto fluorescence at 460 nm (blue) in HEK293 cell free culture (AID 720681). A digest of the protocol:
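Compounds were added to cell-free DMEM with 10% FBS and fluorescence read directly. The blue channel used 405 nm excitation and 460 nm emission, with triamterene as the reference fluorophore.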

The nature of experiment [11]: qHTS assay to test for compound auto fluorescence at 535 nm (green) in HEK293 cell free culture (AID 720682). A digest of the protocol:
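Using fluorescein as calibrant, autofluorescence was quantified at 485/535 nm in cell-free DMEM containing 10% FBS after pintool addition of compound or vehicle.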

Experiment [12] in a line: qHTS assay to test for compound auto fluorescence at 590 nm (red) in HEK293 cell free culture (AID 720683). A digest of the protocol: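 Cell-free wells of DMEM with 10% FBS received compound, and intrinsic fluorescence was read at excitation/emission 540/590 nm. Values expressed as equivalence to Rose Bengal sodium.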
The nature of experiment [13]: qHTS assay to test for compound auto fluorescence at 590 nm (red) in HepG2 cell free culture (AID 720684). A digest of the protocol: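 Compounds are added to culture medium (MEM, 10% FBS) lacking cells, then fluorescence is read at excitation 540 nm, emission 590 nm, with Rose Bengal sodium as the equivalency standard.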
The nature of experiment [14]: qHTS assay to test for compound auto fluorescence at 460 nm (blue) in HepG2 cell free culture (AID 720685). A digest of the protocol: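 Compound (23 nL) or DMSO pinned into cell-free MEM with 10% FBS; blue fluorescence read at 405/460 nm excitation/emission, expressed as auto-fluorescence equivalency to triamterene.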
Experiment [15] can be described thus: qHTS assay to test for compound auto fluorescence at 535 nm (green) in HepG2 cell free culture (AID 720686).
The nature of experiment [16]: qHTS assay to test for compound auto fluorescence at 460 nm (blue) in HepG2 cells (AID 720687). A digest of the protocol: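 HepG2 cells in MEM with 10% FBS, attached overnight at 37 C, were exposed to compound or DMSO for 1 hr at 37 C, 5% CO2. Blue fluorescence was read at 405/460 nm, with triamterene as reference fluorophore.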
The target of experiment [17] is Glucocorticoid receptor (Homo sapiens) (UniProt P04150). In words: qHTS assay to identify small molecule agonists of the glucocorticoid receptor (GR) signaling pathway (AID 720691; active means well fitted activation curve with a large enough effect in the signal ratio in the repeat runs, not every such curve was filed as active; the % refers to the signal ratio). The following applies: GR-bla HeLa, beta-lactamase reporter ratio, 18 h; activation: at 62.4 µM (top of the series). A digest of the protocol:
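Agonist mode in a HeLa line carrying a GRE-controlled beta-lactamase reporter. Compounds act for 18 h at 37 C before a 2 h room-temperature FRET substrate step and fluorescence reading.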

Experiment [18] shares this target. Nature of the experiment: qHTS assay to identify small molecule antagonists of the glucocorticoid receptor (GR) signaling pathway (AID 720692; active means well fitted inhibition curve with a large enough effect in the signal ratio in the repeat runs, not every such curve was filed as active; the % refers to the signal ratio; further: potency means the concentration at half of the fitted maximal effect). A digest of the protocol: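 Cells plated, rested 4 h at 37 C/5% CO2; compounds in DMSO pin-transferred; dexamethasone added to 5 nM final; 18 h at 37 C; B/G FRET substrate added, 2 h room temperature; fluorescence measured.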

Experiment [19] is described as follows: qHTS assay for small molecule agonists of the p53 signaling pathway - cell viability (AID 651633; calls by dose curve; further: nearly all actives have a fitted effect of over 30% in size; further: potency means the concentration at half of the fitted maximal effect). A digest of the protocol: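 p53RE-bla cells were treated with compound for 16 hours at 37 C. Cytotoxicity was then measured as CellTiter-Glo luminescence after 30 min at room temperature.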

Values joined by “and” are separate entries in the source; they are usually repeats but may differ in a detail not shown here. Equal values may be shown once. Records with an inconclusive call do not appear. Where a structure was tested more than once in an assay, its records may differ in their call. Active and inactive are the calls of the source. Unless noted, the call rests on the fitted dose curve; in most records, active means well fitted curve in the direction sought with a large enough effect in the repeat runs; inconclusive means weak or mixed curves; inactive means no such curve, though single readings can be large; an effect the other way counts as inactive or inconclusive.

Glucocorticoid receptor (Homo sapiens), sequence (P04150 whole entry, looked up): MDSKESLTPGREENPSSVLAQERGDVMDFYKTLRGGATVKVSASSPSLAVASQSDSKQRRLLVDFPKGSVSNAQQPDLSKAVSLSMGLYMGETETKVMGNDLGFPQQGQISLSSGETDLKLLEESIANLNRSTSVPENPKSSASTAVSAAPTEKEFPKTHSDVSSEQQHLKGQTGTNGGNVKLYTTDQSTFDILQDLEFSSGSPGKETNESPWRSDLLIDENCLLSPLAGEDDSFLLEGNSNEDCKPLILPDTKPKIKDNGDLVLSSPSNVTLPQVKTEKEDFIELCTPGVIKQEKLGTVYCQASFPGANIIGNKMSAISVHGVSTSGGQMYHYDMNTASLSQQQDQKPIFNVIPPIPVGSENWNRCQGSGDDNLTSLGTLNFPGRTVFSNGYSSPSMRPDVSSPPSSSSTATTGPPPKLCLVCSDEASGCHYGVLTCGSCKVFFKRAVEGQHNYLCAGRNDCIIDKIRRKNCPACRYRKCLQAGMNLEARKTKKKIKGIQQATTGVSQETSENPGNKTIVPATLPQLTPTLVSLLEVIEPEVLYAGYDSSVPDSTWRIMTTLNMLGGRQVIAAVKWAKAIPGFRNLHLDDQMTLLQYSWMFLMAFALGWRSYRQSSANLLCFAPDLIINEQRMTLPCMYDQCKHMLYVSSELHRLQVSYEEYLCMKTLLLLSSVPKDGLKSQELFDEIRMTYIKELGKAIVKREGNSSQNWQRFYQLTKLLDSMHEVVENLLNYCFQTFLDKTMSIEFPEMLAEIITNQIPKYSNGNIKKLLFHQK

Take `O=C(Nc1ccc(F)cc1F)c1cccnc1Oc1cccc(C(F)(F)F)c1`: the Potency result in experiment [1], in [2], in experiment [3], in experiment [6], in experiment [7] and in [10] was “inactive” in each case. The Potency entry in experiment [14], in experiment [15], in experiment [16], in [17] and in [18] was “inactive” in each case. Besides, in [4], the Potency is 23.8 µM (active). Also, the compound was classed as inactive in experiment [5], in experiment [8], in experiment [9], in experiment [11], in experiment [12] and in [13].
`CN(C)CCc1c[nH]c2ccccc12`: the Potency result in experiment [1], in experiment [2], in [3], in [4], in experiment [6] and in experiment [7] was “inactive” throughout. For the same compound, the Potency entry in experiment [10], in experiment [14], in experiment [15], in experiment [16] and in experiment [18] was “inactive” in each case. The result in [5], in [8], in experiment [9], in [11] and in experiment [12] was inactive.
For `ClC1(Cl)C2(Cl)C3(Cl)C4(Cl)C(Cl)(Cl)C5(Cl)C3(Cl)C1(Cl)C5(Cl)C24Cl` (centres undefined), the Potency entry in [1], in [19], in experiment [3], in experiment [6], in [7] and in experiment [10] was “inactive” throughout. For the same compound, the Potency entry in experiment [14], in [15], in experiment [16] and in [18] was “inactive” throughout. The result in [5], in experiment [8], in [9] and in experiment [12] was inactive.
Turning to `CCNS(=O)(=O)C(F)(F)C(F)(F)C(F)(F)C(F)(F)C(F)(F)C(F)(F)C(F)(F)C(F)(F)F`, the Potency entry in [1], in experiment [19], in experiment [6], in [7], in [10] and in [14] was “inactive” throughout. Further, the Potency entry in [15] and in experiment [16] was “inactive” each time. Further, the Potency was 5.22 µM (active) in experiment [3] and 1.85 µM (active) in experiment [4]. In addition, the compound was classed as inactive in experiment [5], in experiment [9], in [11], in [12] and in experiment [13].
For the compound `CC(C)C(Br)C(=O)NC(N)=O` (centres undefined), the Potency result in experiment [1], in experiment [19], in [2], in [6], in experiment [7] and in experiment [10] was “inactive” in each case. Besides, the Potency entry in experiment [14], in experiment [15] and in [16] was “inactive” in each case. Moreover, the outcome in experiment [8], in [9], in experiment [12] and in experiment [13] was inactive.
For `O=S1(=O)OCC2C(CO1)C1(Cl)C(Cl)=C(Cl)C2(Cl)C1(Cl)Cl` (centres undefined), the Potency result in experiment [1], in experiment [19], in experiment [6], in experiment [7], in experiment [10] and in experiment [14] was “inactive” throughout. The Potency result in [15], in experiment [16] and in experiment [17] was “inactive” throughout. Also, the values for the Potency in [4] and in experiment [18] were 13.7 µM (active) and 17.4 µM (active), respectively. The compound was classed as inactive in [8], in experiment [9], in experiment [11], in experiment [12] and in [13].
Regarding `CCCCCCCCCCCCCCn1cc[n+](C)c1`, the Potency entry in experiment [1], in experiment [6], in experiment [7], in experiment [10], in experiment [14] and in [15] was “inactive” throughout. For the same compound, the Potency entry in experiment [16] was “inactive”. The Potency in [19] was 43.4 µM (active) and 67.8 µM (active) and inactive; in experiment [4] it was 10.7 µM (active) and 34.3 µM (active). The outcome in experiment [5], in experiment [9], in experiment [11], in experiment [12] and in [13] was inactive.
As for `O=C(O)[C@H](O)[C@@H](O)C(=O)O`, the Potency result in experiment [1], in experiment [2], in experiment [3], in experiment [6], in experiment [7] and in [10] was “inactive” in each case. For the same compound, the Potency result in experiment [14], in experiment [15] and in experiment [16] was “inactive” in each case. Besides, the result in experiment [8], in experiment [9], in experiment [11] and in experiment [13] was inactive.
